Out of some 370,000 compounds screened, about 4,100 (1.1%) were called active. The full list was thinned out, with actives kept by preference. Unmarked numbers belong to inactive results.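 How the source made its calls: active means inhibition above the mean over all tested compounds plus 3 SD (cut at about 3.6% in these data); inactive means the rest.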
assay: relief of DAX-1 repression of SF-1 activity – cell-based, luminescence, SF-1 (NR5A1), full-length DAX-1, primary screen (AID 652010); conditions: HEK293T StAR-luciferase reporter, SF-1/DAX-1 repression relief; at 6.8 µM; active compounds read high;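 further: 0% = DAX-1 cells with DMSO and 100% = cells lacking DAX-1 with DMSO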

Point of comparison: `Cn1c(SCC(=O)NC2CCCCC2)nnc1-c1cc2ccccc2o1`, inhibition -0.14%. Against it:
- CCOc1ccccc1C(=O)N1CCC[C@@H]1C(=O)N1CCC[C@H]1C(=O)NCc1ccccc1 — higher, 0.55%
- COc1ccc(-n2c(SCC(=O)NC3CCCC3)nnc2-c2ccncc2)cc1 — lower, -0.56%
- CC(=NNC(N)=O)c1ccc(Cl)c(-n2cccc2)c1 — lower, -0.18%
- COc1ccccc1CN(C)C(=O)c1cc2ccccc2o1 — lower, -0.34%
- O=C(NCc1ccc(F)cc1)c1cc(C2CCCCN2C(=O)c2ccccn2)on1 (stereo unspecified) — lower, -1.23%
- COc1ccc(C2CC=C(C(=O)O)C(c3ccccc3F)N2S(=O)(=O)c2ccc(C)cc2)cc1OC (stereo unspecified) — higher, 0.7%
- O=S(=O)(c1ccccc1)N1CCC(c2nc3ccccc3o2)CC1 — lower, -0.48%
- Cc1ccc(CN2CCC(N3CCC(C(=O)NCC4CCCO4)CC3)CC2)o1 (stereo unspecified) — higher, 0.9%
- Cc1cccc(NC(=O)COc2ccc(Br)cc2C)n1 — higher, 2.42%
- CC(=O)NC(c1cccc(F)c1)c1nc(-c2cccc(F)c2)cs1 (stereo unspecified) — lower, -0.34%
- OC(c1ccccc1)(c1ccccc1)C1CCN(CCCOc2ccc(-c3ccsc3)cc2)CC1 — lower, -0.82%
- CCC(=O)Nc1ccc2c(c1)C(=O)N(C)[C@H]1CC[C@H](CC(=O)NCCOC)O[C@@H]1CO2 — higher, 0.92%
- Cc1c(C=O)n(C)n(-c2ccccc2)c1=O — higher, 0.3%
- Cc1nc(N)sc1N=Nc1c(C)n(C)n(-c2ccccc2)c1=O — higher, 0.04%
- C=CCn1c(SCC(N)=O)nnc1-c1ccccc1OC — higher, -0.12%
- COc1ccc(CCC(=O)OCC(=O)Nc2ccc(C)c(S(=O)(=O)N(C)C)c2)cc1 — higher, 1.11%
- CCN(CC(=O)Nc1ccc(C)c(S(=O)(=O)N(C)C)c1)Cc1ccccc1 — higher, 0.23%
- CCc1nc2ccc(C(=O)Nc3ccc(OC)c(OC)c3)cn2c1N(C)C(=O)c1cccc(OC)c1 — lower, -1.08%
- CSCCC(NC(=O)c1ccco1)C(=O)OCC(=O)Nc1ncc(Cl)c(C)c1Cl (stereo unspecified) — higher, -0.11%
- CSCCC(NC(=O)c1ccco1)C(=O)NCCc1ccc(F)cc1 (stereo unspecified) — higher, 0.47%
- COC(=O)c1ccc(CN2C(=O)NC(c3ccccc3)(c3ccccc3)C2=O)o1 — higher, 0.15%
- O=C(C1CCCN1S(=O)(=O)c1ccccc1)N1CCc2ccccc2C1 (stereo unspecified) — lower, -0.56%
- CC(C)CC(=O)NC(=S)NNC(=O)c1cccc([N+](=O)[O-])c1 — lower, -0.72%
- CC(NC(=O)COC(=O)c1ccc2ccccc2n1)c1ccccc1 (stereo unspecified) — higher, 0.44%
- O=C(CSc1nc2ccccc2s1)NN=Cc1ccc(O)cc1O — lower, -0.65%
- CC(C)C(C)NC(=O)COc1ncnc2ccccc12 (stereo unspecified) — lower, -0.45%
- Cc1ccc(C)c(NC(=O)CCS(=O)(=O)c2ccccc2)c1 — higher, 0.88%
- COc1ccc(S(=O)(=O)n2nc(C)c(S(=O)(=O)N3CCOCC3)c2C)cc1 — lower, -0.25%
- COc1ccc(CN2C/C(=C/c3ccccc3)N3C(=O)C[C@@H](c4ccccc4)N=C23)c(OC)c1 — lower, -0.16%
- CCN(CC)C(=O)CC[C@H]1CC[C@]2(CCCN(Cc3ccc(Cl)cc3)C2)O1 — lower, -0.32%
- COc1ccc(S[C@]2(C(=O)N(C)C)CC(=O)N(c3ccc(OC)cc3)[C@@H]2c2ccc(OC)cc2)cc1 — lower, -0.46%
- Cc1cc(=O)[nH]c(SCC(=O)Nc2ccc(Cl)cc2C)n1 — higher, 0.86%
- CCCCCCNC(=O)O[C@]12C[C@@H](C(=O)OC)[C@@H](C(=O)OC)C[C@@]1(O)CN(S(=O)(=O)c1ccc(C)cc1)C2 — lower, -0.86%
- Cc1ccc(S(=O)(=O)N2C[C@H]3n4c(=O)ccc(=O)n4C[C@H](OC(=O)NC4CCCC4)[C@@]3(O)C2)cc1 — lower, -0.77%
- Cc1ccccc1NC(=O)COC(=O)c1ccc(Sc2ncn[nH]2)c([N+](=O)[O-])c1 — higher, 2.48%
- CC1(C)OC(=O)C2=C(CC(CCc3ccccc3)OC2c2ccc(Cl)cc2)O1 (stereo unspecified) — lower, -1.2%
- COc1ccccc1-c1nnc(NC(=O)c2ccc3ncsc3c2)o1 — higher, 0.87%
- O=C(COC(=O)c1ccc2ncsc2c1)Nc1ccc(Cl)cc1 — lower, -0.21%
- CCNC(=O)c1cccc(NC(=O)C2CC(=O)N(CCc3ccccc3)C2)c1 (stereo unspecified) — higher, 0.37%
- CN(Cc1ccccc1Cl)C(=O)C1CCC(=O)N(CCc2cccc(F)c2)C1 (stereo unspecified) — higher, 0.69%
- C=CCN1C(=O)[C@@H](CC(=O)N2CCN(C(=O)OCC)CC2)[C@]2(C(=O)OCC)CCCCC/C=C/12 — higher, 1.04%
- COC(=O)[C@H](C(C)C)N(CCCc1cn(Cc2ccccc2)nn1)S(=O)(=O)c1ccc(F)cc1Br — lower, -1.67%
- Cc1sc2ncnc(N3CCC(C(=O)NNC(=O)c4ccc(F)cc4)CC3)c2c1C — lower, -3.62%
- Cc1sc2ncnc(N3CCC(C(=O)Nc4ccc(F)cc4Cl)CC3)c2c1C — higher, 1.94%

With `CCNc1nc(-c2cc3ccccc3o2)cs1` the inhibition was 4.18% (active).
For `CC(=O)Nc1cccc(-c2csc(Nc3cccc(C)n3)n2)c1`, the inhibition was 4.69% (active).
In the case of `Cc1c(N=Nc2ccc(N(C)C)cc2)c(=O)n(-c2ccccc2)n1C`, the inhibition is reported as 4.03% (active).
With `Cc1ccc(C(=O)Nc2ccc(C)c(S(=O)(=O)N(C)C)c2)s1` the inhibition was 4.23% (active).
For `CSCCC(NC(=O)c1ccco1)C(=O)Nc1cc(C)ccn1` (stereo unspecified), the inhibition was 11% (active).
For `CCC(=O)NC(=Nc1nc2ccccc2s1)NC(=O)CC`, the inhibition was 3.92% (active).
With `CC(C)CC(=O)N/C(N)=N/c1nc2ccccc2s1` the inhibition was 4.37% (active).
For `CCCCCCNC(=O)O[C@H]1CN(C(=O)OC(C)C)N(C(=O)OC(C)C)[C@@H]2CN(S(=O)(=O)c3ccc(C)cc3)C[C@]12O`, the inhibition was 4.45% (active).
For `Cc1sc(NC(=O)c2ccc3ncsc3c2)c(C(N)=O)c1C`, the inhibition was 10.2% (active).
In the case of `CN(CC(=O)Nc1cccc(F)c1)C(=O)C1CC(=O)N(CCc2ccccc2)C1` (stereo unspecified), the inhibition is reported as 4.19% (active).
In the case of `Cc1sc2ncnc(N3CCC(C(=O)Nc4nc5ccc(Cl)cc5s4)CC3)c2c1C`, the inhibition is reported as 4.32% (active).

Reference: PubChem BioAssay AID652010 (The Scripps Research Institute Molecular Screening Center, 2013)
